8 molecules from PubChem BioAssay (NCATS) can be followed below.

Experiment [1] has as its target Calcium and integrin-binding protein 1 (Homo sapiens) (UniProt Q99828). The experiment in a line: Primary qHTS for Identification of Calcium Integrin Binding Protein 1 (CIB1) Competitor (AID 1508620).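 Note: GST tagged CIB1 binding a fluorescein labelled alphaIIb integrin peptide tracer; top concentration of the series differs between compounds.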 To be noted: CIB1-GST / FITC-alphaIIb peptide fluorescence polarization; series mostly up to 57.7 µM. Put shortly:
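Fluorescence polarization competition: CIB1-GST (1 uM final) preincubated with compound 15 min at room temperature, then FITC-labeled alphaIIb peptide (100 nM final) added for another 15 min. Polarization read at Ex 480/Em 540.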
Background: In qHTS, concentration-response curves come from the screen itself.

The nature of experiment [2]: Primary qHTS for small molecule stabilizers of the endoplasmic reticulum resident proteome: Secreted ER Calcium Modulated Protein (SERCaMP) assay (AID 1508630). The note with it: SH-SY5Y GLuc-SERCaMP (Gaussia luciferase released on ER calcium loss) secretion, thapsigargin, luminescence; series mostly up to 38.4 µM. The gist of the method:
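The SH-SY5Y reporter protocol was run at 3 concentrations up to 38.3 uM (primary) or 11 concentrations (follow-up): 16 h compound, 100 nM thapsigargin for 4 h, then extracellular luciferase luminescence.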

In experiment [3] the target is Cytochrome P450 2D6 (Homo sapiens) (UniProt P10635). The experiment in a line: Cytochrome P450 family 2 subfamily D member 6 (CYP2D6) small molecule antagonists: luciferase biochemical (cell-free) qHTS assay (AID 1645840; active = well fitted curve in the direction sought with a large enough effect in the repeat runs; an effect the other way counts as inactive or inconclusive; note: nearly all actives have a fitted effect of over 55% in size; note: potency is the fitted concentration of half-maximal effect). The note with it: P450-Glo CYP2D6 enzyme, luciferin luminescence, 1 h; series mostly up to 57.4 µM. Put shortly:
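P450-Glo CYP2D6 system: proluciferin substrate converted by enzyme to luciferin, read by luminescence proportional to activity. Enzyme-substrate mix with compound 10 min at room temperature, then NADPH regeneration 1 h before detection reagent.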

Experiment [4] deals with Cytochrome P450 2C9 (Homo sapiens) (UniProt P11712). The experiment in a line: Cytochrome P450 family 2 subfamily C member 9 (CYP2C9) small molecule antagonists: luciferase biochemical (cell-free) qHTS assay (AID 1645842; active = well fitted curve in the direction sought with a large enough effect in the repeat runs; an effect the other way counts as inactive or inconclusive; note: nearly all actives have a fitted effect of over 55% in size; note: potency is the fitted concentration of half-maximal effect). The note with it: P450-Glo CYP2C9 enzyme assay, luciferin luminescence; series mostly up to 57.4 µM. The gist of the method:
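P450-Glo CYP2C9 system: proluciferin substrate with enzyme in mix containing 0.4% BSA, 10 min at room temperature, then NADPH regeneration solution added and incubated 1 h at 37C. Detection reagent stopped reaction; luminescence read after 20 min as RLU.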

The nature of experiment [5]: Primary qHTS for inhibitors of nuclear receptor binding SET domain protein 2 (NSD2) in an isogenic RCH-ACV NSD2 p.E1099K mutant (9B) (AID 1645876). Note: nearly all actives have a fitted effect of over 70% in size. Note: potency is the fitted concentration of half-maximal effect. The note with it: RCH-ACV NSD2 E1099K (9B) viability, CellTiter-Glo, 72 h; series mostly up to 44.9 µM.
A short description of experiment [6]: Primary qHTS for inhibitors of nuclear receptor binding SET domain protein 2 (NSD2) in an RCH-ACV wild type WT cells (2C) (AID 1645877). Note: nearly all actives have a fitted effect of over 70% in size. Note: potency is the fitted concentration of half-maximal effect. To be noted: RCH-ACV (leukaemia line) NSD2 WT (2C) viability, CellTiter-Glo, 72 h; series mostly up to 44.9 µM.

Where “and” joins values, the source holds several entries; their conditions need not be identical. Equal entries are not always repeated. Records with an inconclusive call do not appear. Calls of active or inactive are those of the source. Unless noted, calls come from the whole dose curve; as a rule, active = well fitted curve in the direction sought with a large enough effect; inconclusive = small, poorly fitted or top-dose-only effect, or another doubt; inactive = no such curve, though single readings can be large; an effect the other way counts as inactive or inconclusive.

Cytochrome P450 2C9 (Homo sapiens), sequence (P11712 whole entry, looked up): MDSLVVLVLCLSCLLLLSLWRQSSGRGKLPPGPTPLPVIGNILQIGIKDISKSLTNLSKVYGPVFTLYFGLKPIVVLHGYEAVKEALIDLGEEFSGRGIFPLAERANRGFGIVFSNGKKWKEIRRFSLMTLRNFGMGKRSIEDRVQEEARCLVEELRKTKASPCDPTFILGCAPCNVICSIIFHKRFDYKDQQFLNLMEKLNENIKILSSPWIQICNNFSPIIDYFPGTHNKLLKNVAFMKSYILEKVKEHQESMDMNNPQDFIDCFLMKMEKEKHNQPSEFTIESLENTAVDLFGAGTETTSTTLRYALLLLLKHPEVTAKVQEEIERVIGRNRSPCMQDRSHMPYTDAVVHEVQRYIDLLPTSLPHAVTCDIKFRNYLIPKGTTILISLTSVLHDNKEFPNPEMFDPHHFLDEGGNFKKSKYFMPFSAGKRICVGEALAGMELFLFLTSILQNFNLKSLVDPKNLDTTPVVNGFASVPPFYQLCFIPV
Calcium and integrin-binding protein 1 (Homo sapiens), sequence (Q99828 whole entry, looked up): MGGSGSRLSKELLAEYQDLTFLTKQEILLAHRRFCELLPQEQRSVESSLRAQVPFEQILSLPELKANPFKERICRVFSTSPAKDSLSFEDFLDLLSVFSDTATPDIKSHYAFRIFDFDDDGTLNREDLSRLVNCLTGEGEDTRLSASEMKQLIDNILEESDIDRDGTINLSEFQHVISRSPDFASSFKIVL
Cytochrome P450 2D6 (Homo sapiens), sequence (P10635 whole entry, looked up): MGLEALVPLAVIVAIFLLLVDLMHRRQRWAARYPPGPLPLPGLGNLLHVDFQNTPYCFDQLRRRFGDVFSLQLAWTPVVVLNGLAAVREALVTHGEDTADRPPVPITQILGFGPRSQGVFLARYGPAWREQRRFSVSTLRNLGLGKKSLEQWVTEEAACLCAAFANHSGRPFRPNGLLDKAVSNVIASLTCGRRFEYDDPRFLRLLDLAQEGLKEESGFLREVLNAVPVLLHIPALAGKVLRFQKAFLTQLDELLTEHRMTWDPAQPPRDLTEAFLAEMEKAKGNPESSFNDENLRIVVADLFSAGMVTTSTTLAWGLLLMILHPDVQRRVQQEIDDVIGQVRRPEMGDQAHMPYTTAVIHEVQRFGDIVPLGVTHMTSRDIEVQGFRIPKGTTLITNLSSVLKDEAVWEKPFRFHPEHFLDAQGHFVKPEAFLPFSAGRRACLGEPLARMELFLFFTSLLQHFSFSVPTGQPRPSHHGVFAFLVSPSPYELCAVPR

For `COC(=O)c1ccc2c(C(=Nc3ccc(N(C)C(=O)CN4CCN(C)CC4)cc3)c3ccccc3)c(O)[nH]c2c1`, the result in experiment [1] was inactive. The Potency entry in experiment [2], in experiment [3] and in experiment [4] was “inactive” throughout. In addition, the Potency in experiment [5] was 1.83 µM (active) and 2.63 µM (active); in experiment [6] it was 2.3 µM (active) and 3.32 µM (active).

With `CC1COC2(CCN(c3nc(=O)c4cc(C(F)(F)F)cc([N+](=O)[O-])c4s3)CC2)O1` (stereo not given), in experiment [1], the outcome was inactive. Further, the Potency result in experiment [2], in experiment [4], in experiment [5] and in experiment [6] was “inactive” each time.

For `CCCn1c(=O)c2[nH]c(-c3cnn(Cc4cccc(C(F)(F)F)c4)c3)nc2n(CC)c1=O`, the result in experiment [1] was inactive. Moreover, the Potency result in experiment [2], in experiment [3], in experiment [4], in experiment [5] and in experiment [6] was “inactive” each time.

For `CCOc1ccccc1OCCNC(C)Cc1ccc(OC)c(S(N)(=O)=O)c1` (stereo not given), in experiment [1], the result was inactive. Besides, the Potency entry in experiment [2], in experiment [4], in experiment [5] and in experiment [6] was “inactive” in each case. Moreover, the Potency in experiment [3] is 10.7 µM (active).

`O=C(O)[C@H](Cc1c[nH]c2ccccc12)N1C(=O)c2ccccc2C1=O`: in experiment [1], the outcome was inactive. Also, the Potency result in experiment [2] and in experiment [5] was “inactive” in each case.

In the case of `CNC(=O)c1ccccc1Nc1nc(Nc2ccc(N3CCOCC3)cc2OC)ncc1Cl`, the outcome in experiment [1] was inactive. Also, in experiment [2], the Potency result was “inactive”. Moreover, the Potency in experiment [4] was 0.301 µM (active); in experiment [5], 2.05 µM (active) and 2.35 µM (active); in experiment [6], 649 nM (active) and 1.05 µM (active).

For the molecule `CN1CCN(c2ccc3nc(-c4c(N)c5c(F)cccc5[nH]c4=O)[nH]c3c2)CC1`, the result in experiment [1] was inactive. Further, in experiment [2], the Potency result was “inactive”. For the same molecule, the Potency was 1.3 µM (active) and 742 nM (active) in experiment [5]; 1.16 µM (active) and 742 nM (active) in experiment [6].

On to `NC(=O)c1cccc2cn(-c3ccc([C@@H]4CCCNC4)cc3)nc12`, for which the result in experiment [1] was inactive. In addition, the Potency result in experiment [2] and in experiment [4] was “inactive” throughout. The Potency in experiment [5] is 4.59 µM (active) and 2.63 µM (active); in experiment [6], 2.9 µM (active) and 2.35 µM (active).
